Measurements published in PubChem BioAssay (NCI).
This is part of a sample that, as a whole, favours compounds with a hit. Of some 83,000 tested, about 20% had one in any assay.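 Activity criterion: percent growth below 10, measured after cells in 96-well plates were exposed to a single compound concentration for 48 hours.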 Unmarked numbers belong to inactive results. Active and inactive are the calls of the source.

Columns and labels:
Test in all cases: NCI-60 one-dose screen, 48 h (100 = growth as untreated, 0 = no growth, -100 = all killed)
Conditions in all cases: 10 µM unless noted
SK-MEL-2 melanoma = tested on: SK-MEL-2 melanoma
EKVX NSCLC = tested on: EKVX NSCLC
SN12C renal = tested on: SN12C renal
TK-10 renal = tested on: TK-10 renal
ACHN renal = tested on: ACHN renal
CAKI-1 renal = tested on: CAKI-1 renal
A498 renal = tested on: A498 renal
CCRF-CEM leukemia = tested on: CCRF-CEM leukemia
MOLT-4 leukemia = tested on: MOLT-4 leukemia
UO-31 renal = tested on: UO-31 renal

SMILES	growth (SK-MEL-2 melanoma)	growth (EKVX NSCLC)	growth (SN12C renal)	growth (TK-10 renal)	growth (ACHN renal)	growth (CAKI-1 renal)	growth (A498 renal)	growth (CCRF-CEM leukemia)	growth (MOLT-4 leukemia)	growth (UO-31 renal)
COc1ccc(-c2cc(-c3cc(OC)ccc3OC)nc(SCC(C)=O)c2C#N)cc1	78.6%	51.6%	76.7%	101%	56.5%	40.6%	39%	69.2%	37.9%	
CS(=O)(=O)c1ccc(-c2nc3ccccc3n2CC(=O)N/N=C/c2ccccc2)cc1	99.7%	92.9%	108%	103%	101%	89.4%	111%	104%	117%	
CC(C)NS(=O)(=O)/N=C1\NC(=O)NC1=C(Cl)Cl	95.6%	103%	94.8%	116%	113%	91.6%	116%	81.4%	87%	
CCN1C(=O)N(c2ccccc2)C2NC(=S)N(/N=C/C=C/c3ccccc3OC)C21 (configuration not stated)	50.8%	54%	17.9%	75.7%	29.2%	19.5%	3.46% (active)	11.4%	13.3%	
ClC(Cl)c1nc(-c2ccccc2)n2nc(-c3ccccc3)cc2n1	72.1%	-22.1% (active)	58.7%	0.776% (active)	-57% (active)	-34.7% (active)	-26.5% (active)	63.3%	30.8%	
[N-]=[N+]=NCC1OC(n2cnc3c(NC(=O)Nc4ccccc4)ncnc32)C2OC(=O)CC12 (configuration not stated)	90.7%		118%	101%	101%	101%	100%	91.7%	84.6%	78.8%
O=C1OCC2=C1C(c1ccccc1)c1cc3c(cc1N2CCO)OCCO3 (configuration not stated)	57.3%		35.1%	63.5%	36.7%	51%	-21.2% (active)	10.5%	21.4%	68.4%
Cc1ccc2cnc(N)c(C#Cc3cc(C(=O)Nc4ccc(CN5CCN(C)CC5)c(C(F)(F)F)c4)cnc3C)c2c1	6.23% (active)		2.6% (active)	39.7%	-100% (active)	-35.7% (active)	-75.9% (active)	-34.8% (active)	-5.68% (active)	-82% (active)
